PubChem BioAssay (NCATS)
Records with an inconclusive call do not appear. Active and inactive are the calls of the source. The call rests on the fitted dose curve; in most records, active means well fitted curve in the direction sought with a large enough effect; inconclusive means small, poorly fitted or top-dose-only effect, or another doubt; inactive means no such curve, though single readings can be large; an effect the other way counts as inactive or inconclusive.

Legend:
[1] = molecular target: Rap guanine nucleotide exchange factor 3 (Homo sapiens) (UniProt O95398); assay: Confirmatory qHTS for agonist of cAMP-regulated guanine nucleotide exchange factor 3 (EPAC1) (AID 1645881);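 further: EPAC1 catalysed release of BODIPY-GDP from Rap1B seen as fluorescence loss; 100% = effect of cAMP agonist control; nearly all actives have a fitted effect of over 75% in size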
[2] = molecular target: Rap guanine nucleotide exchange factor 4 (Homo sapiens) (UniProt Q8WZA2); assay: Confirmatory qHTS for agonist of cAMP-regulated guanine nucleotide exchange factor 4 (EPAC2) (AID 1645884);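 further: nucleotide exchange releases bodipy-GDP from Rap1 and this lowers its fluorescence; on the % scale 0 is the no-effect control and ±100 the full control effect; nearly all actives have a fitted effect of over 65% in size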
[3] = molecular target: Rap guanine nucleotide exchange factor 3 (Homo sapiens) (UniProt O95398); assay: Counterscreen qHTS for antagonist of cAMP-regulated guanine nucleotide exchange factor 3 (EPAC1) (AID 1645888);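 further: fluorescence loss as bound BODIPY-GDP is released from Rap1B; % of control where 0% means no effect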
Method in brief: (§1)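 Rap1B–BODIPY-GDP (250 nM) with 50 uM GDP; compounds pin-transferred to 9.74 nM–152 uM final (activator) or from 7.32 nM upwards (inhibitor). Fluorescence Ex/Em 480/540 nm read at 5 and 30 min, then after adding cAMP or buffer, at room temperature.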

[4] = molecular target: Rap guanine nucleotide exchange factor 3 (Homo sapiens) (UniProt O95398); assay: Counterscreen qHTS for agonist of cAMP-regulated guanine nucleotide exchange factor 3 (EPAC1) (AID 1645889); further: % of control where 0% means no effect; nearly all actives have a fitted effect of over 40% in size
Method in brief: as §1

Sequence of Rap guanine nucleotide exchange factor 3 (Homo sapiens) (O95398 whole entry, looked up): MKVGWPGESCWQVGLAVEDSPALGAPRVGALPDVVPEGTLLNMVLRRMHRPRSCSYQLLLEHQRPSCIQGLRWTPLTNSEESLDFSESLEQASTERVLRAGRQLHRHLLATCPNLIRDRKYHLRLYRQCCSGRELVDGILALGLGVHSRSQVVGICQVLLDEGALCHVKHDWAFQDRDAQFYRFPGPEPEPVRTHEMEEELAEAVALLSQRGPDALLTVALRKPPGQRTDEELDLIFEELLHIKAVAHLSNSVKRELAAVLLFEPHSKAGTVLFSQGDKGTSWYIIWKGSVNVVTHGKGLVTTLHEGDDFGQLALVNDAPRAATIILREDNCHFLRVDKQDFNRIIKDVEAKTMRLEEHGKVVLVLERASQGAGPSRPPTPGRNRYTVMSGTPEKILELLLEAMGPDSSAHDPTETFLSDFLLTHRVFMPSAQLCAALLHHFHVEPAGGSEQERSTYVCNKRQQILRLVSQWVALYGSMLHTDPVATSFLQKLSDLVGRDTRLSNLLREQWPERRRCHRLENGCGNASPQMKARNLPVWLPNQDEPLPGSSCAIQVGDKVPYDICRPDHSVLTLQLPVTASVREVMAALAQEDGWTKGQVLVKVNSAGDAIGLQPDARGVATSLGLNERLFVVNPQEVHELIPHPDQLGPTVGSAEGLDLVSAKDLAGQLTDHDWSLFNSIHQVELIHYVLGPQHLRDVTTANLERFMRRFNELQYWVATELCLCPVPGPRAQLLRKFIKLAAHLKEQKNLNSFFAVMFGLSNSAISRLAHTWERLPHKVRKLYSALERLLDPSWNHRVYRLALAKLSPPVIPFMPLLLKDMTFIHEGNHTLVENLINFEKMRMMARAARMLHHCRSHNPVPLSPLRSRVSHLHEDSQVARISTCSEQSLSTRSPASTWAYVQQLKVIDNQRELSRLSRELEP
Sequence of Rap guanine nucleotide exchange factor 4 (Homo sapiens) (Q8WZA2 whole entry, looked up): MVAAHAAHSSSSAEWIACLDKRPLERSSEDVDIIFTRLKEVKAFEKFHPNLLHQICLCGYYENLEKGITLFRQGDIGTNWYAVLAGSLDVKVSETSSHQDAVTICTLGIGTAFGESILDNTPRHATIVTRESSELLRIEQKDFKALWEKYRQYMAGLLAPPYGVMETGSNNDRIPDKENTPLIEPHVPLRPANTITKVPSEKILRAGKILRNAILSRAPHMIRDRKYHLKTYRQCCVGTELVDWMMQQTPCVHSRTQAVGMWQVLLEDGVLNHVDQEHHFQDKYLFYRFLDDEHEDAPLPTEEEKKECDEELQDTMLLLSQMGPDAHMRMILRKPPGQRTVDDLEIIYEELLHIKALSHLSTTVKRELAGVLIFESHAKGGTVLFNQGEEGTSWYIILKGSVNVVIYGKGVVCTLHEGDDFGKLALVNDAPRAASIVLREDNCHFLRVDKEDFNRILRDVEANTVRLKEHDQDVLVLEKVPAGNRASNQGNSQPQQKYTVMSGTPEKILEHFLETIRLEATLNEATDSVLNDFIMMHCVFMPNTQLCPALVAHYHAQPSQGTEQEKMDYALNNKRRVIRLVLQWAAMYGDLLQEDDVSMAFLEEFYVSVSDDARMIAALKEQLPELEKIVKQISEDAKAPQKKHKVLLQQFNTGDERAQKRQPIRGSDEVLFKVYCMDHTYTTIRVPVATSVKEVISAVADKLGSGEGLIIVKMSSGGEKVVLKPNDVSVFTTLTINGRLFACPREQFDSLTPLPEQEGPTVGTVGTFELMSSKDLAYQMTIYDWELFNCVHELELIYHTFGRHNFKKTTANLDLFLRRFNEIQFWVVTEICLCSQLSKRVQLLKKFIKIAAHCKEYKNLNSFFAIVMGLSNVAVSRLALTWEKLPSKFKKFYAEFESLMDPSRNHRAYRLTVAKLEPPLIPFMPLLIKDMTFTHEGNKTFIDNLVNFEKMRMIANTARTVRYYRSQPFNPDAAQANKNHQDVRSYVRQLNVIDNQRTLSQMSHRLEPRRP

O=C(O)c1ccc(COc2ccc3ccccc3c2/C=C2/NC(=O)N(Cc3ccc(F)cc3)C2=O)cc1
inactive: Potency [1] | Potency [2] | Potency [3] | Potency [4]

CCC(C)(C)c1ccc(Oc2ccc(N)cc2)cc1
inactive: Potency [1] | Potency [2] | Potency [3] | Potency [4]

Cn1c(N)c(C(=O)COC(=O)Cc2ccc(Cl)c(Cl)c2)c(=O)n(C)c1=O
inactive: Potency [1] | Potency [2] | Potency [3] | Potency [4]

Cc1c(C(=O)N2CCCC2)oc2ccc(Br)cc12
inactive: Potency [1] | Potency [2] | Potency [3] | Potency [4]

CC(=O)C1=C(O)C2(C)c3c(O)c(C)c(O)c(C(C)=O)c3OC2CC1=O (stereo unspecified)
inactive: Potency [1] | activation [2] -4.59% [at 17.1 µM, percent relative to cAMP agonist control] | activity change, negative = inhibition [3] -6.21% [at 30.8 µM] | activation [4] -4.12% [at 30.8 µM]

COc1cccc(C(=O)Oc2ccc(/C=N/Nc3ccc(C(=O)O)cc3)cc2OC)c1
inactive: Potency [1] | Potency [2] | Potency [3] | Potency [4]

CN(CC(=O)Nc1ccc(F)cc1)C(=O)COc1ccc(C(=O)c2ccccc2)cc1
inactive: Potency [1] | Potency [2] | Potency [3] | Potency [4]

CCOC(=O)c1c(CC(C)C)csc1NC(=O)COC(=O)c1ccc(O)cc1
inactive: Potency [1] | Potency [2] | Potency [3] | Potency [4]

O=C(COc1ccc(Cl)cc1Cl)c1ccc[nH]1
inactive: Potency [1] | activation [2] -1.61% [at 17.1 µM, percent relative to cAMP agonist control] | activity change, negative = inhibition [3] -17.9% [at 30.8 µM] | activation [4] 7.74% [at 30.8 µM]

N=C1S/C(=C\c2ccco2)C(=O)N1c1ccc2c(c1)OCO2
inactive: Potency [1] | Potency [2] | Potency [3] | Potency [4]

COc1ccc(NC(=O)c2cccnc2NCCc2ccccc2)cc1
inactive: Potency [1] | Potency [2] | Potency [3] | Potency [4]

CN(C)c1cc(Cl)c2nonc2c1N
inactive: Potency [1] | Potency [2] | Potency [3] | Potency [4]

COc1cnc(N(C)C)nc1Sc1cccc(Cl)c1
inactive: Potency [1] | activation [2] 2.02% [at 17.1 µM, percent relative to cAMP agonist control] | activity change, negative = inhibition [3] -24.7% [at 30.8 µM] | activation [4] -4.79% [at 30.8 µM]

Cc1cc(C)c2c(CN3CCC(C)CC3)cc(=O)oc2c1
inactive: Potency [1] | activation [2] -1.95% [at 17.1 µM, percent relative to cAMP agonist control] | activity change, negative = inhibition [3] 10.9% [at 30.8 µM] | activation [4] 22% [at 30.8 µM]
